Compound activity: PubChem, several laboratories
KLF5 inh = KLF5 expression inhibitors, primary screen, DLD-1 cells, luminescence; DLD-1 KLF5 promoter-luciferase reporter; inhibition, % at 5 µM; hit rate 0.23% among 290,000;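 active means inhibition above a per-plate limit of that plate's mean compound inhibition plus 3 SD, cut at about 60% in these data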;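 further: 0% = DMSO wells and 100% = LY294002 at 200 µM; higher means less KLF5 promoter-driven luciferase light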
BaF3 parental = parental Ba/F3 cell viability inhibition, counter-screen for JAK2V617F inhibitor project, murine pro-B, CellTiter-Glo luminescence. CellTiter-Glo ATP luminescence. inhibition, % at 5.6 µM. hit rate 1.1% among 220,000. AID 1486, 2009;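 active means inhibition above a per-campaign cutoff, the mean inhibition of all tested compounds plus 3 SD, cut at about 27% in these data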;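 further: 0% = DMSO wells and 100% = JAK Inhibitor I control wells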
IEC-6 cytotox = cytotoxicity in IEC-6 intestinal epithelial cells, primary screen, cytotoxicity control for KLF5 inhibitor project, cell-based, luminescence. IEC-6 cytotoxicity, luminescence viability. inhibition, % at 5 µM. hit rate 0.78% among 290,000; in the data active means inhibition above about 22%;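 further: 0% = plate median of test compound wells and 100% = cytotoxic reference compound wells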
Ba/F3 V617F tox = reduced viability of JAK2V617F-dependent Ba/F3 cells, primary screen, JAK2V617F inhibitor project, cell-based, Ba/F3 EpoR-JAK2V617F, luminescence; ATP luminescence; inhibition, % at 5.6 µM; hit rate 1.1% among 220,000;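 active means inhibition above the campaign mean plus 3 SD over all tested compounds, cut at about 24% in these data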;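 further: cytokine-independent growth of Ba/F3 cells driven by EpoR plus mutant JAK2; 0% = DMSO-treated cells and 100% = JAK inhibitor I control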
aSyn UTR inh = MLPCN primary screen, SNCA 5' untranslated region; alpha-synuclein 5'UTR reporter, inhibitor activity; inhibition, % (tested at 7.5 µM); hit rate 0.82% among 300,000; AID 1813, 2009; in the data active means inhibition above about 60%; inconclusive means no clear call, values can overlap the other calls;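 further: H4 neuroglioblastoma cells stably carrying SNCA 5'UTR luciferase fusion; 0% = DMSO wells and 100% = positive control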
APP transl inh = inhibitors of APP translation via 5'UTR reporter, primary screen, APP 5'UTR luciferase, SH-SY5Y cells | SH-SY5Y APP 5'UTR-luciferase reporter, luminescence | inhibition, % at 2 µM | hit rate 0.82% among 190,000 | AID 1285, 2008;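 active means inhibition above a set limit, derived from the sample mean plus 3 SD, cut at about 45% in these data; inconclusive means one replicate passes the limit while the other fails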
Active calls of the source: *; ? = inconclusive; / = no result shown. A selection: hits, their analogues and other compounds. The true share with any hit is near 2.2%.

SMILES	KLF5 inh	BaF3 parental	IEC-6 cytotox	Ba/F3 V617F tox	aSyn UTR inh	APP transl inh
CC(C)c1ccc(/C=N/NC(=O)c2ccccc2Cl)cc1	-9	5	21	23	-38	61*
Cc1ccccc1-c1noc(-c2ccccc2C(=O)NCC2CCCO2)n1 (stereo unspecified)	9	62*	0	0	/	/
COc1ccc(/C=C/C(=O)NC(=S)NNC(=O)c2cnccn2)cc1	-5	-1	5	0	75*	/
CC(=O)c1ccc(OC(C)C)c(CC(C(N)=O)C(N)=O)c1	-45	5	-3	1	-4	46*
NC(=O)c1nsc(C(=O)N(Cc2cccnc2)C(C(=O)NCc2ccc(F)cc2)c2ccc(O)cc2)c1N (stereo unspecified)	-20	/	-9	/	15	/
Cc1ccc(-c2nc3cc(N)ccc3o2)cc1	-118	6	6	-2	-7	-45
Cc1cccc(-c2nc3cc(NC(=O)C4CCCO4)ccc3o2)c1 (stereo unspecified)	-163	5	3	1	72*	-138
CC1CC(=O)c2c(cc3c(-c4c(O)cc(O)c5c(O)c6c(cc45)OC(C)CC6=O)c(O)cc(O)c3c2O)O1 (stereo unspecified)	-28	-9	-8	3	70*	50*
Cc1cc(-c2nnc3n2N=C(c2ccccc2Br)CS3)n[nH]1	-22	19	-5	11	6	/
CN(C)NC1=CC(=[N+]2CCCC2)CC(C)(C)C1	-22	3	8	1	-23	-20
CCN1CCN(c2nc(Nc3ccc(C)c(C)c3)nc(N)c2[N+](=O)[O-])CC1	-1	-3	2	-3	-3	-1
Cc1ccc(NC(=O)CCn2c(=S)oc3ccccc32)cc1F	5	/	5	/	8	/
Cc1onc(-c2c(Cl)cccc2Cl)c1C(=O)Nc1nc(C(C)(C)C)cs1	15	2	7	3	80*	/
Cc1cc(-c2ccccc2)nc2[n+]1CCN2C	-6	62*	-3	68*	-8	-12
Cc1cc(C(F)(F)F)c(C#N)c(SCC(=O)Nc2nc3ccccc3s2)n1	-36	1	5	1	-34	-180
Cc1ccc2nc(NC(=O)c3ccco3)sc2c1	59	4	2	-1	85*	-84
Cc1cc(Br)ccc1OCC(=O)NNC(=O)c1ccc(NC(=O)C2CC2)cc1	5	3	0	-2	-22	45*
COc1cc(CN2CCN(c3ccccc3F)CC2)c([N+](=O)[O-])cc1OC	-27	6	-8	-3	2	-4
Cc1c(CN(C)C)c2c(n1C)C(=O)c1ccc(Br)cc1-2	-7	11	9	8	-10	-15
CCCOc1ccc2nc(NC(=O)OC)[nH]c2c1	60	75*	81*	78*	84*	86*
COc1ccccc1OCC(=O)Nc1cccc(N(C)S(C)(=O)=O)c1	-21	2	-2	-2	-9	56*
COc1ccnc2c1c(=O)n(Cc1ccccc1Cl)c(=O)n2C	-18	/	-4	/	-1	/
Cc1cc(C(=O)CSc2nncn2C)c(C)n1-c1ccccc1	-66	2	4	2	-67	-122
CCOC(=O)c1cnc2sc3c(n2c1=O)CCCC3	6	64*	12	72*	/	-25
CCC(C)(C)NC(=O)CN(C(=O)CCC(=O)Nc1nccs1)c1ccc2c(c1)OCCO2	-8	/	-2	/	-35	/
Fc1ccccc1/C=C/c1ccc2ccccc2n1	-129	5	2	0	35	-196
Cn1cnc2c(=O)sc3ccccc3c21	/	/	/	/	-17	/
O=C(CS(=O)(=O)c1ccc(Cl)cc1)Nc1nnc(-c2cccs2)o1	-27	/	3	/	8	/
Cc1ccc(/C=C/c2nc3ccccc3s2)s1	-120	2	0	-2	71*	-98
